PubChem BioAssay AID588651 (The Scripps Research Institute Molecular Screening Center, 2011)
Activity calls are given as the source filed them. Cut-off read from the data, not from the text of the source: active = inhibition above about 65%; inactive = the rest.

Tested on: Fam108b
Assay: Fam108b inhibitors and proteome off-target selectivity – biochemical, gel-based ABPP, recombinant soluble Fam108b, HTS hits, complex proteome, late-stage follow-up (AID 588651);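 note: Fam108b spiked into mouse brain membrane proteome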
Conditions: FP-rhodamine labeling in proteome, at 20 µM, hits give high values

inhibition, active:
O=c1oc(-c2ccccc2Cl)nc2ccsc12 95%
O=C(Nc1ccc(-c2csc(Nc3cccc(C(F)(F)F)c3)n2)cc1)c1cccc(C(F)(F)F)c1 95%
O=c1cc(-c2ccc(O)c(-c3c(O)cc(O)c4c(=O)cc(-c5ccc(O)cc5)oc34)c2)oc2cc(O)cc(O)c12 95%
Cc1nc2scc(-c3ccccc3)c2c(=O)o1 80%
COc1ccc(-c2csc3nc(-c4ccccc4F)oc(=O)c23)cc1 95%
COc1cccc(C=NNC(=O)c2[nH]c(C)c(C(=O)NN=Cc3cccc(OC)c3O)c2C)c1O 75%
O=c1oc(-c2ccccc2F)nc2scc(-c3ccccc3)c12 98%

inhibition, inactive:
Cc1ccc(-n2c(O)c(/C=N/Nc3ccc(S(=O)(=O)N4CCOCC4)cc3[N+](=O)[O-])c3ccccc3c2=O)c(C)c1 40%
Cc1cc(C(C#N)c2ccc(Cl)cc2)c(Cl)cc1NC(=O)c1cc(I)cc(I)c1O (centres undefined) 50%
COc1cc(-c2nc(-c3ccc4c(c3)-c3ccccc3S4(=O)=O)c(-c3ccccc3)[nH]2)cc(OC)c1O 40%
Cc1cc(C)nc(SCc2ccc(C(=O)NN=Cc3cccc(O)c3O)cc2)n1 30%
CN(c1ccccc1)S(=O)(=O)c1ccc(NC(=O)c2ccc(-c3ccccc3)cc2)cc1 40%
Cc1ccnc(N=Cc2nc(-c3ccccc3Br)oc2O)c1 7%
CC1CCCCN1S(=O)(=O)c1ccc(C(=O)Nc2ccccc2-c2nc3ccccc3[nH]2)cc1 (centres undefined) 50%
Cc1ccc(S(=O)(=O)/N=C2\C=C(Nc3cccc(C(=O)O)c3)C(=O)c3ccccc32)cc1 0%
CCn1nc([N+](=O)[O-])c(C(C#N)c2nc3cc(C(F)(F)F)ccc3s2)c(Cl)c1=O (centres undefined) 0%
CCc1ccc(S(=O)(=O)/N=C2\C=C(Nc3cccc(C(=O)O)c3)C(=O)c3ccccc32)cc1 0%
CC1=CC(=O)c2c(O)ccc(O)c2C1=O 50%
Brc1ccc(-c2csc(Nc3nc(-c4ccc(Br)cc4)cs3)n2)cc1 50%
Nc1cc2nsnc2cc1Br 0%
O=C(NC1CCCCC1)c1sc(=S)n2c1[nH]c(=O)c1ccccc12 0%
Clc1ccccc1C(c1ccccc1)(c1ccccc1)n1ccnc1 0%
CCN(c1ccccc1)S(=O)(=O)c1ccc(NC(=O)c2nc(S(C)(=O)=O)ncc2Cl)cc1 0%
O=C1C(SCCO)=C(SCCO)C(=O)c2ccccc21 50%
Cc1ccccc1NC1=C/C(=N\S(=O)(=O)c2cccs2)c2ccccc2C1=O 0%
COc1cccc(-n2c(SCc3cc(=O)oc4cc(O)c(O)cc34)nc3ccccc3c2=O)c1 10%
Oc1ccccc1C1Nc2cccc3cccc(c23)N1 0%
CCNc1ccc2noc3c2c1C(=O)c1ccccc1-3 0%
Cc1ccc(C)c(-n2c3nc(=O)[nH]c(=O)c-3cc3cc([N+](=O)[O-])ccc32)c1 0%
Cc1[nH]c2ccccc2c1C=NNC(=O)c1cccc(S(=O)(=O)Nc2cccc(C(F)(F)F)c2)c1 60%
CN(C)S(=O)(=O)c1cccc(NC(=O)COC(=O)c2cc(-c3cccc(Br)c3)nc3ccccc23)c1 0%
Nc1ccc2nc(-c3cccc(-c4nc5ccc(N)cc5[nH]4)c3)[nH]c2c1 30%
O=C1C(Cl)=C(N2CCC(C(=O)O)CC2)C(=O)c2ccccc21 0%
COc1cccc2c1C(=O)c1c(O)c3c(c(O)c1C2=O)C[C@@](O)(C(=O)CO)C[C@@H]3O[C@H]1C[C@H](N)[C@H](O)[C@H](C)O1 0%
